We go through eleven compounds from PubChem BioAssay (NCATS).

Results filed as inconclusive are left out. Where a call stands in place of a potency, no number is given. The source made the active and inactive calls. Calls come from the whole dose curve; as a rule, active = well fitted inhibition curve with a large enough effect; inconclusive = small, poorly fitted or top-dose-only effect; inactive = flat fitted curve, though single readings scatter.
Potency is the fitted concentration of half-maximal effect.

In one test the test system is SC27B. Nature of the test: qHTS profiling for inhibitors of Plasmodium falciparum proliferation (AID 504749). Note: nearly all actives have a fitted effect of over 60% in size. The settings on record: P. falciparum in erythrocytes, SYBR Green DNA, 72 h; series mostly up to 28.7 µM. The procedure, abridged:
(§1)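 Fluorescence of SYBR Green-bound parasite DNA, read at 485/535 nm, served as the growth measure. Infected erythrocytes were cultured with compound 72 h; artemisinin (0.29 uM) and DMSO wells defined the normalization range.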
(In general: qHTS replaces the single test concentration by a dilution series.)
For the compound `CO/N=C(/C(=O)N[C@@H]1C(=O)N2C(C(=O)O)=CCS[C@H]12)c1csc(N)n1`, the Potency entry is “inactive”.

For the compound `Cc1cc(CC(C)CC(C)(C)C)n(O)c(=O)c1` (stereo not drawn), the Potency is 2820 nM (active).

Take `CC1CCC(C(C)C)C(OC(=O)c2ccccc2O)C1` (stereo not drawn): the Potency entry was “inactive”.

As to `CO[C@@H]1[C@@H](OC2OC(C)C(OC3CC(C)(O)C(OC(=O)CC(C)C)C(C)O3)C(N(C)C)C2O)[C@@H](CC=O)C[C@@H](C)C(=O)/C=C\C2O[C@H]2C[C@@H](C)OC(=O)C[C@H]1OC(C)=O` (stereo partly drawn), the Potency is 10000 nM (active).

As to `CCC(=O)O[C@@H](OP(=O)(CCCCc1ccccc1)CC(=O)N1C[C@H](C2CCCCC2)C[C@H]1C(=O)O)C(C)C` (stereo partly drawn), the Potency entry was “inactive”.

Turning to `CC(=O)O[C@@]12CO[C@@H]1C[C@H](O)[C@@]1(C)C(=O)[C@H](O)C3=C(C)[C@@H](OC(=O)C(O)[C@@H](NC(=O)OC(C)(C)C)c4ccccc4)C[C@@](O)([C@@H](OC(=O)c4ccccc4)[C@H]21)C3(C)C` (stereo partly drawn), the Potency was 199 nM (active).

On to `CC1(C)S[C@@H]2[C@H](NC(=O)COc3ccccc3)C(=O)N2[C@H]1C(=O)O`, for which the Potency entry was “inactive”.

On to `CCN1/C(=C/C=C/C=C/c2sc3ccccc3[n+]2CC)Sc2ccccc21`, for which the Potency is 6310 nM (active).

Regarding `O=NCc1ccc([N+](=O)[O-])o1`, the Potency result is “inactive”.

For another test, the system named is TAB109. The description is as above. The settings on record: P. falciparum in erythrocytes, SYBR Green DNA, 72 h; series mostly up to 28.7 µM. Put shortly: as §1
Take `CO/N=C(/C(=O)N[C@@H]1C(=O)N2C(C(=O)O)=CCS[C@H]12)c1csc(N)n1`: the Potency entry is “inactive”.

For the compound `Cc1cc(CC(C)CC(C)(C)C)n(O)c(=O)c1` (stereo not drawn), the Potency is 2240 nM (active).

Turning to `CC1CCC(C(C)C)C(OC(=O)c2ccccc2O)C1` (stereo not drawn), the Potency entry is “inactive”.

Take `CO[C@@H]1[C@@H](OC2OC(C)C(OC3CC(C)(O)C(OC(=O)CC(C)C)C(C)O3)C(N(C)C)C2O)[C@@H](CC=O)C[C@@H](C)C(=O)/C=C\C2O[C@H]2C[C@@H](C)OC(=O)C[C@H]1OC(C)=O` (stereo partly drawn): the Potency is 3980 nM (active).

Turning to `CCC(=O)O[C@@H](OP(=O)(CCCCc1ccccc1)CC(=O)N1C[C@H](C2CCCCC2)C[C@H]1C(=O)O)C(C)C` (stereo partly drawn), the Potency result is “inactive”.

Take `CC(=O)O[C@@]12CO[C@@H]1C[C@H](O)[C@@]1(C)C(=O)[C@H](O)C3=C(C)[C@@H](OC(=O)C(O)[C@@H](NC(=O)OC(C)(C)C)c4ccccc4)C[C@@](O)([C@@H](OC(=O)c4ccccc4)[C@H]21)C3(C)C` (stereo partly drawn): the Potency is 31.6 nM (active).

As for `CC1(C)S[C@@H]2[C@H](NC(=O)COc3ccccc3)C(=O)N2[C@H]1C(=O)O`, the Potency result was “inactive”.

In the case of `CCN1/C(=C/C=C/C=C/c2sc3ccccc3[n+]2CC)Sc2ccccc21`, the Potency was 3980 nM (active).

The subject of another test is TAB113. The test is described as above. The settings on record: P. falciparum in erythrocytes, SYBR Green DNA, 72 h; series mostly up to 28.7 µM. The procedure, abridged:
as §1
Turning to `CO/N=C(/C(=O)N[C@@H]1C(=O)N2C(C(=O)O)=CCS[C@H]12)c1csc(N)n1`, the Potency result was “inactive”.

On to `Cc1cc(CC(C)CC(C)(C)C)n(O)c(=O)c1` (stereo not drawn), for which the Potency is 2820 nM (active).

On to `CC1CCC(C(C)C)C(OC(=O)c2ccccc2O)C1` (stereo not drawn), for which the Potency entry was “inactive”.

`CC(C)(CO)C(O)C(=O)NCCCC(=O)O` (stereo not drawn): the Potency result is “inactive”.

As for `CO[C@@H]1[C@@H](OC2OC(C)C(OC3CC(C)(O)C(OC(=O)CC(C)C)C(C)O3)C(N(C)C)C2O)[C@@H](CC=O)C[C@@H](C)C(=O)/C=C\C2O[C@H]2C[C@@H](C)OC(=O)C[C@H]1OC(C)=O` (stereo partly drawn), the Potency is 12600 nM (active).

Consider `CCC(=O)O[C@@H](OP(=O)(CCCCc1ccccc1)CC(=O)N1C[C@H](C2CCCCC2)C[C@H]1C(=O)O)C(C)C` (stereo partly drawn), for which the Potency result was “inactive”.

Consider `CC(=O)O[C@@]12CO[C@@H]1C[C@H](O)[C@@]1(C)C(=O)[C@H](O)C3=C(C)[C@@H](OC(=O)C(O)[C@@H](NC(=O)OC(C)(C)C)c4ccccc4)C[C@@](O)([C@@H](OC(=O)c4ccccc4)[C@H]21)C3(C)C` (stereo partly drawn), for which the Potency is 31.6 nM (active).

With `CC1(C)S[C@@H]2[C@H](NC(=O)COc3ccccc3)C(=O)N2[C@H]1C(=O)O`, the Potency result was “inactive”.

For the compound `CCN1/C(=C/C=C/C=C/c2sc3ccccc3[n+]2CC)Sc2ccccc21`, the Potency was 5010 nM (active).

The test system of the next test is TAB165. The description is as above. The settings on record: P. falciparum in erythrocytes, SYBR Green DNA, 72 h; series mostly up to 28.7 µM. The procedure, abridged:
as §1
As to `CO/N=C(/C(=O)N[C@@H]1C(=O)N2C(C(=O)O)=CCS[C@H]12)c1csc(N)n1`, the Potency result was “inactive”.

With `Cc1cc(CC(C)CC(C)(C)C)n(O)c(=O)c1` (stereo not drawn), the Potency is 1780 nM (active).

For the compound `CC1CCC(C(C)C)C(OC(=O)c2ccccc2O)C1` (stereo not drawn), the Potency entry is “inactive”.

As to `CC(C)(CO)C(O)C(=O)NCCCC(=O)O` (stereo not drawn), the Potency was 39.8 nM (active).

In the case of `CCC(=O)O[C@@H](OP(=O)(CCCCc1ccccc1)CC(=O)N1C[C@H](C2CCCCC2)C[C@H]1C(=O)O)C(C)C` (stereo partly drawn), the Potency result was “inactive”.

`CC(=O)O[C@@]12CO[C@@H]1C[C@H](O)[C@@]1(C)C(=O)[C@H](O)C3=C(C)[C@@H](OC(=O)C(O)[C@@H](NC(=O)OC(C)(C)C)c4ccccc4)C[C@@](O)([C@@H](OC(=O)c4ccccc4)[C@H]21)C3(C)C` (stereo partly drawn): the Potency was 141 nM (active).

Turning to `CC1(C)S[C@@H]2[C@H](NC(=O)COc3ccccc3)C(=O)N2[C@H]1C(=O)O`, the Potency result was “inactive”.

With `CCN1/C(=C/C=C/C=C/c2sc3ccccc3[n+]2CC)Sc2ccccc21`, the Potency was 3980 nM (active).

The next test has as its system W2. The test is described as above. The settings on record: P. falciparum in erythrocytes, SYBR Green DNA, 72 h; series mostly up to 28.7 µM. The procedure, abridged:
as §1
For `CO/N=C(/C(=O)N[C@@H]1C(=O)N2C(C(=O)O)=CCS[C@H]12)c1csc(N)n1`, the Potency entry was “inactive”.

As for `Cc1cc(CC(C)CC(C)(C)C)n(O)c(=O)c1` (stereo not drawn), the Potency is 2130 nM (active).

`CC1CCC(C(C)C)C(OC(=O)c2ccccc2O)C1` (stereo not drawn): the Potency result is “inactive”.

As to `CO[C@@H]1[C@@H](OC2OC(C)C(OC3CC(C)(O)C(OC(=O)CC(C)C)C(C)O3)C(N(C)C)C2O)[C@@H](CC=O)C[C@@H](C)C(=O)/C=C\C2O[C@H]2C[C@@H](C)OC(=O)C[C@H]1OC(C)=O` (stereo partly drawn), the Potency was 1690 nM (active).

Take `CC(=O)O[C@@]12CO[C@@H]1C[C@H](O)[C@@]1(C)C(=O)[C@H](O)C3=C(C)[C@@H](OC(=O)C(O)[C@@H](NC(=O)OC(C)(C)C)c4ccccc4)C[C@@](O)([C@@H](OC(=O)c4ccccc4)[C@H]21)C3(C)C` (stereo partly drawn): the Potency was 15.1 nM (active).

Consider `CC1(C)S[C@@H]2[C@H](NC(=O)COc3ccccc3)C(=O)N2[C@H]1C(=O)O`, for which the Potency result was “inactive”.

On to `CCN1/C(=C/C=C/C=C/c2sc3ccccc3[n+]2CC)Sc2ccccc21`, for which the Potency is 1510 nM (active).

On to `Nc1nc(Cl)nc2c1ncn2C1CC(O)C(CO)O1` (stereo not drawn), for which the Potency result is “inactive”.

Turning to `O=NCc1ccc([N+](=O)[O-])o1`, the Potency is 6010 nM (active).
